Measured values from PubChem BioAssay.
Records with an inconclusive call do not appear. Calls of active or inactive are those of the source.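 The calls were made as follows, unless noted: active = viability at or below 30% in both replicate assays; inconclusive = viability at or below 30% in just one of the two assays; inactive = the rest.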

What was measured:
[1] = Her2 expression decrease, cell viability multiplex – SKBR3 breast tumor cells, AlphaScreen, ATP viability, primary screen (AID 461;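 active = Her2 level under about 52% in both replicate screens, with viability over 70% of control, limit read from the data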;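 as to Her2 level: lower value means less Her2 protein in the cells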;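 as to viability: percent of carrier control wells set as 100% viability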); conditions: SKBR3 Her2 protein level, 18-24 h, measured here: SKBR3 viability, ATP luminescence, at 10 µM
[2] = target: Receptor tyrosine-protein kinase erbB-2 (Homo sapiens) (UniProt P04626); experiment: as above; conditions: 18-24 h, at 10 µM, stronger effect = lower value
Sequence of Receptor tyrosine-protein kinase erbB-2 (Homo sapiens) (P04626 whole entry, looked up): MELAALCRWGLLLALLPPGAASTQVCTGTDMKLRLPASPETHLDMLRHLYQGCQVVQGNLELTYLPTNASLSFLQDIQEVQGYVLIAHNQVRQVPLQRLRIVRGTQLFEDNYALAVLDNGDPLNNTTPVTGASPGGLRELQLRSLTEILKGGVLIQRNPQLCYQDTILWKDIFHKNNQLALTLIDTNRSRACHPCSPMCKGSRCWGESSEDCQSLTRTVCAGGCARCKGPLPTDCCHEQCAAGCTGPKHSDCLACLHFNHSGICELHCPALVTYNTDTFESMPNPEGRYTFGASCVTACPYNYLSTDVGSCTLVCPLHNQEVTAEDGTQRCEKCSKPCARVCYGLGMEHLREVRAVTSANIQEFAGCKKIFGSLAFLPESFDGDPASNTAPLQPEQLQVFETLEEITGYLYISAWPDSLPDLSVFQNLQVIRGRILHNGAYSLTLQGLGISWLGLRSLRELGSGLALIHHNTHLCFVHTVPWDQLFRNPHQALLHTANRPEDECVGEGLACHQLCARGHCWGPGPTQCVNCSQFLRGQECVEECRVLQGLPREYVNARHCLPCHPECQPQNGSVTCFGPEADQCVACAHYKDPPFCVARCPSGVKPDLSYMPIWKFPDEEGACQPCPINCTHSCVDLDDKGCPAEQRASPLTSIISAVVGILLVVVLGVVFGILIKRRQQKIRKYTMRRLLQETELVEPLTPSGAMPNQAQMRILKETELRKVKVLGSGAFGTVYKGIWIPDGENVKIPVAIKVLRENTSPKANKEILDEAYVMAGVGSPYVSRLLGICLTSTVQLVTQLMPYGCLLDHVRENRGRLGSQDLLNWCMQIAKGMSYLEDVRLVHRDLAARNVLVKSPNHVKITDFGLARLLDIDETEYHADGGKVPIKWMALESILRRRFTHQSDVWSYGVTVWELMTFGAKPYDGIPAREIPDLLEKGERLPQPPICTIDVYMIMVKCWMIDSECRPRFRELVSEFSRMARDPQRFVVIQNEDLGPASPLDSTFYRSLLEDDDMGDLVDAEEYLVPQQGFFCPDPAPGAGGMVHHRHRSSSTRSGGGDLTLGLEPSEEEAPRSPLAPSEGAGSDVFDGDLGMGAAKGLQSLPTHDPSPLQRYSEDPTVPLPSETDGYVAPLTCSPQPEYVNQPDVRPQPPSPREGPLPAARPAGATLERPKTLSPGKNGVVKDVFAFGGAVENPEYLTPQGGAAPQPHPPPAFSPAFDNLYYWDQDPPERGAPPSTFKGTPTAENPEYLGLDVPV

[3] = reduced viability of SK-BR-3 breast cancer cells – cell-based, 24 h, human, pilot screen (AID 572;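 active = viability at or below 10% of carrier control in both of two separate runs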;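 also: compound exposure lasted between 18 and 24 h rather than exactly 24 h; 100% = carrier-treated control wells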); conditions: SK-BR-3 viability, CellTiter-Glo luminescence, at 10 µM, stronger effect = lower value
[4] = HUVEC growth inhibition – cell-based, human, primary screen (AID 575); conditions: HUVEC proliferation, CellTiter-Glo luminescence, 72 h; at 10 µM; stronger effect = lower value;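 also: 100% = median of untreated cell wells with 0.1% DMSO on each plate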
[5] = H69AR cell proliferation blockers – human, duplicate replicates, primary screen (AID 580;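 active = viability at or under a set limit in both replicates, limit being median viability minus 3 SD, cut at about 48% in these data, passing the limit was not always enough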;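 also: 100% = mean luminescence of untreated wells and 0% = no signal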); conditions: H69AR lung tumor cells viability, ATP luminescence, 72 h; at 10 µM; stronger effect = lower value
[6] = MRP1 drug-resistance reversers in H69AR cells – cell-based, doxorubicin co-treatment, pilot screen (AID 601;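 active = viability loss from added drug above about 55%, and viability with drug at most 40%, in both replicates, limit read from the data, passing the limit was not always enough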); conditions: CellTiter-Glo, 72 h, at 10 µM; for differential viability (reversal): stronger effect = higher value
[7] = yeast transport mutant growth inhibition pilot in 384-well plates, post-Golgi transport modulator project (AID 636; in the data active = inhibition above about 31%); conditions: absorbance 615 nm, about 18 h, stronger effect = higher value
[8] = growth suppression of yeast trafficking mutant, preliminary HTS, modulators of trafficking downstream of Golgi apparatus project, 1536-format plate, OD 615 nm (AID 637; in the data active = inhibition above about 30%); conditions: yeast transport mutant growth, absorbance 615 nm, 18 h; stronger effect = higher value
[9] = S. cerevisiae growth inhibition in permissive medium (OD615), pilot counter-assay for S. cerevisiae lifespan shortening project, permissive growth control (AID 705;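 active = growth inhibition above 25% in both replicates, a cutoff set 3 SD above the mean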); conditions: OD615, 24 h, at 10 µM, stronger effect = higher value
[10] = S. cerevisiae growth inhibition in restrictive medium, OD615, pilot screen, restrictive growth control, yeast lifespan reduction project (AID 706;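 active = growth inhibition above a set limit, 3 SD over mean compound inhibition, in both replicates, cut at about 43% in these data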;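 also: modified DeaD lifespan yeast strain shifted to restrictive glucose medium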); conditions: OD615, 48 h, at 10 µM, stronger effect = higher value
[11] = doxorubicin toxicity protection in MRP-1 cells – H69AR cells, CellTiter-Glo, duplicate, MRP-1 activator project, pilot screen (AID 807;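 active = viability increase at or above a cutoff of the median across tested compounds plus 3 SD, cut at about 8.5% in these data, passing the limit was not always enough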;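 also: compound pretreatment 18-22 h then 72 h combined with doxorubicin; 0% = doxorubicin alone and 100% = vehicle without doxorubicin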); conditions: H69AR viability with doxorubicin, CellTiter-Glo luminescence; at 10 µM; stronger effect = higher value
[12] = viability of HCT116 without oncogenic beta-catenin – human colon tumor cells, pilot screen (AID 823;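 active = cell viability at or below a set limit in both duplicate runs, the limit being the all-compound median minus 4 SD, cut at about 23% in these data, passing the limit was not always enough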;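 also: 0% = wells killed by 20 µM Hyamine and 100% = untreated DMSO cell wells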); conditions: HCT116 beta-catenin knockout viability, CellTiter-Glo, 60 h; at 10 µM; stronger effect = lower value
[13] = viability of PTEN-null HCT116 cells – cell-based, HCT116 clonal line, CellTiter-Glo, pilot screen (AID 824;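 active = viability at or below 27.92% in each of two runs, the all-compound median minus 4 SD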;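 also: 0% = 20 µM Hyamine control and 100% = vehicle cell control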); conditions: HCT116 PTEN-deleted viability, 60 h, at 10 µM, stronger effect = lower value
[14] = RAM pathway blockade in budding yeast – dse1pr::URA3 reporter, 5-FOA selection, pilot screen (AID 869;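 active = inhibition over a set limit, the all-compound mean plus 3 SD, in both replicate runs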;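 also: 0% = DMSO wells with no growth and 100% = 10 µM 1-NA-PP1 with full growth; RAM network block rescues cells from 5-FOA so hits raise OD615 growth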); conditions: S. cerevisiae dse1pr::URA3 5-FOA growth, OD615, 2 d; at 10 µM; stronger effect = higher value; strain carries analog-sensitive mutant Cbk1 kinase
[15] = RAM signaling pathway blockade in yeast – S. cerevisiae, Pdr1DBD-CYC8 efflux-inhibited sensitized strain, primary screen (AID 1298;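 active = RAM network inhibition above 8.4% in each of two replicates, 3 SD over the compound average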;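 also: 0% = DMSO untreated cells without growth and 100% = 10 µM 1-NA-PP1 full growth; higher means more yeast growth rescued from 5-FOA killing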); conditions: S. cerevisiae cbk1-as DSE1-URA3 strain, 5-FOA growth OD615, 2 d; at 50 µM; stronger effect = higher value
[16] = H69AR cells + 2 uM doxorubicin, measured here: viability with 2 uM doxorubicin, stronger effect = lower value
[17] = H69AR cells, compound alone cytotoxicity

Row | Compound | viability [1] [%] | Her2 level [2] | viability [3] | viability [4] | viability [5] | differential viability (reversal) ([6]; H69AR cells + 2 uM doxorubicin) | viability [6, 16] [%] | viability [6, 17] [%] | inhibition [7] | inhibition [8] | growth inhibition [9] | growth inhibition [10] | viability increase [11] | viability [12] | viability [13] | inhibition [14] | RAM network inhibition [15]
1 | CCOc1cc(C2NC(=O)NC(O)(C(F)(F)F)C2C(=O)c2ccccc2)ccc1OC (stereo not drawn) | 108 | 110% (inactive) | 108% (inactive) | 104% (inactive) | 102% (inactive) | 5.23% (inactive) | 96.6 | 102 | -4.46% (inactive) | -8.2% (inactive) | -0.49% (inactive) | 19.4% (inactive) | -0.8% (inactive) | 109% (inactive) | 97.8% (inactive) | 0.24% (inactive) | 0.2% (inactive)
2 | CC(NC(=O)C1CC1)C(c1cccs1)N1CCN(c2ccccc2)CC1 (stereo not drawn) | 95.5 | 96% (inactive) | 95.5% (inactive) | 105% (inactive) | 89.5% (inactive) | -4.32% (inactive) | 93.8 | 89.5 | -4.13% (inactive) | -5.57% (inactive) | -6.42% (inactive) | 6.87% (inactive) | 0.65% (inactive) | 92% (inactive) | 93.2% (inactive) | 2.08% (inactive) | -0.26% (inactive)
3 | CC1(C)Cc2ccccc2C(N)=C1C#N | 93.5 | 111% (inactive) | 93.5% (inactive) | 87.5% (inactive) | 93.7% (inactive) | 9.91% (inactive) | 83.8 | 93.7 | 4.81% (inactive) | -3.11% (inactive) | 4.29% (inactive) | -0.06% (inactive) | -0.77% (inactive) | 89.9% (inactive) | 91.8% (inactive) | 0.81% (inactive) | 0.69% (inactive)
4 | CC1(C)CC(=O)C=C(Nc2ccc(OCC(F)(F)C(F)F)cc2)C1 | 95 | 104% (inactive) | 95% (inactive) | 92.8% (inactive) | 103% (inactive) | 12.9% (inactive) | 89.9 | 103 | 0.38% (inactive) | -12.3% (inactive) | -3.99% (inactive) | 5.75% (inactive) | 1.17% (inactive) | 89.5% (inactive) | 90.2% (inactive) | -0.6% (inactive) | 3.07% (inactive)
5 | COc1ccc(OC)c(C2=NOC(C(=O)Nc3cc(C)nn3-c3ccccc3)C2)c1 (stereo not drawn) | 86.5 | 106% (inactive) | 86.5% (inactive) | 114% (inactive) | 95.2% (inactive) | 9.74% (inactive) | 85.5 | 95.2 | -2.56% (inactive) | -0.33% (inactive) | -7.35% (inactive) | -4.62% (inactive) | 0.16% (inactive) | 94.2% (inactive) | 94.9% (inactive) | 1.83% (inactive) | 7.22% (inactive)
6 | CCN(CC)C1CCCCC1NS(=O)(=O)c1ccc(Cl)cc1 (stereo not drawn) | 104 | 116% (inactive) | 104% (inactive) | 90.8% (inactive) | 101% (inactive) | 13.1% (inactive) | 87.8 | 101 | -3.6% (inactive) | 3.28% (inactive) | -12% (inactive) | -3.99% (inactive) | -1.53% (inactive) | 86.5% (inactive) | 92.6% (inactive) | 1.03% (inactive) | 5.81% (inactive)
7 | Cc1ccnc(NC(=O)C2CCCN(S(=O)(=O)c3cnc[nH]3)C2)c1 (stereo not drawn) | 95.5 | 104% (inactive) | 95.5% (inactive) | 94.7% (inactive) | 105% (inactive) | 8% (inactive) | 97.4 | 105 | 0.8% (inactive) | -2.79% (inactive) | 1.41% (inactive) | -5.85% (inactive) | -1.81% (inactive) | 97.3% (inactive) | 96.1% (inactive) | 0.925% (inactive) | 3.67% (inactive)
8 | C=CCSc1nc2sc(C)c(C)c2c(=O)[nH]1 | 97.5 | 107% (inactive) | 97.5% (inactive) | 83.3% (inactive) | 90.7% (inactive) | 9.9% (inactive) | 80.8 | 90.7 | -5.87% (inactive) | -10.3% (inactive) | -7.21% (inactive) | -12.2% (inactive) | 0.97% (inactive) | 109% (inactive) | 89% (inactive) | 1.19% (inactive) | 4.66% (inactive)
9 | Cn1cc(Cl)c(C(=O)N(Cc2ccccc2)c2ccccn2)n1 | 98 | 116% (inactive) | 98% (inactive) | 101% (inactive) | 92.2% (inactive) | -1.01% (inactive) | 93.2 | 92.2 | 1.33% (inactive) | 2.33% (inactive) | -8.19% (inactive) | -1.84% (inactive) | -0.96% (inactive) | 93.3% (inactive) | 94.7% (inactive) | 1.62% (inactive) | 7.22% (inactive)
10 | COc1ccc(N(C)C(=O)CCS(=O)(=O)c2cccc3nonc23)c(OC)c1 | 89 | 86.5% (inactive) | 89% (inactive) | 95.7% (inactive) | 104% (inactive) | 9.71% (inactive) | 93.9 | 104 | -6.71% (inactive) | -3.49% (inactive) | -16.1% (inactive) | -20.6% (inactive) | -0.31% (inactive) | 100% (inactive) | 98.8% (inactive) | 1.43% (inactive) | 3.65% (inactive)
11 | CC(=O)NC(CCS(C)(=O)=O)C(=O)Nc1cccc2ccccc12 (stereo not drawn) | 108 | 102% (inactive) | 108% (inactive) | 94% (inactive) | 87.5% (inactive) | -10.2% (inactive) | 97.7 | 87.5 | -1.87% (inactive) | -5.5% (inactive) | -12.6% (inactive) | -14.3% (inactive) | -2.44% (inactive) | 103% (inactive) | 88.3% (inactive) | 1.77% (inactive) | 8.64% (inactive)
12 | CCOc1ccc(NC2c3ccccc3C(=O)N2Cc2ccco2)cc1 (stereo not drawn) | 83.5 | 96.5% (inactive) | 83.5% (inactive) | 98.7% (inactive) | 96.2% (inactive) | -2.58% (inactive) | 98.8 | 96.2 | 5% (inactive) | 7.83% (inactive) | 3.67% (inactive) | 6.9% (inactive) | -0.75% (inactive) | 92.6% (inactive) | 85.4% (inactive) | 1.4% (inactive) | 5.57% (inactive)
13 | CC(C)CNc1oc(-c2ccc(F)cc2)nc1C#N | 108 | 110% (inactive) | 108% (inactive) | 103% (inactive) | 94.2% (inactive) | 1.69% (inactive) | 92.5 | 94.2 | -7.47% (inactive) | -4.1% (inactive) | -15.3% (inactive) | -11.5% (inactive) | 1.69% (inactive) | 101% (inactive) | 84.7% (inactive) | 0.19% (inactive) | 5.05% (inactive)
14 | CC(=O)NC(C)C(=O)OCC(=O)Nc1ccc(Br)cc1 (stereo not drawn) | 95 | 80.5% (inactive) | 95% (inactive) | 93.9% (inactive) | 94.5% (inactive) | 4.86% (inactive) | 89.7 | 94.5 | 0.13% (inactive) | -4.17% (inactive) | -14.2% (inactive) | -18.7% (inactive) | 0.09% (inactive) | 99.7% (inactive) | 100% (inactive) | 2.33% (inactive) | 1.92% (inactive)
15 | CC(C)CCn1c(NCCc2ccccc2)nc2c1c(=O)n(C)c(=O)n2C | 80 | 57.5% (inactive) | 80% (inactive) | 50.8% (inactive) | 81.8% (inactive) | -0.235% (inactive) | 82.1 | 81.8 | -2.93% (inactive) | 2.17% (inactive) | -0.96% (inactive) | 8.48% (inactive) | -2.21% (inactive) | 57.1% (inactive) | 57.4% (inactive) | 1.94% (inactive) | -0.32% (inactive)
16 | CSCCC(N=CC1=C(O)CC(C)(C)CC1=O)C(=O)O (stereo not drawn) | 100 | 139% (inactive) | 100% (inactive) | 99.4% (inactive) | 87.2% (inactive) | -2.07% (inactive) | 89.3 | 87.2 | -3.21% (inactive) | -6% (inactive) | 1.4% (inactive) | 1.57% (inactive) | 0.34% (inactive) | 93.9% (inactive) | 99.9% (inactive) | 0.65% (inactive) | 4.91% (inactive)
17 | CCN(CC)CCCNC(=O)c1cn(C)c2ccc(S(=O)(=O)N(C)C)cc2c1=O | 98.5 | 116% (inactive) | 98.5% (inactive) | 99.2% (inactive) | 99.4% (inactive) | 2.72% (inactive) | 96.7 | 99.4 | -0.26% (inactive) | 1.5% (inactive) | -1.33% (inactive) | 8.49% (inactive) | -0.44% (inactive) | 101% (inactive) | 98.5% (inactive) | 2.21% (inactive) | 1.85% (inactive)
18 | Cc1nnc(NC(=O)CSc2cn(CCNC(=O)c3ccccc3)c3ccccc23)s1 | 83.5 | 106% (inactive) | 83.5% (inactive) | 75.5% (inactive) | 80.4% (inactive) | 13.6% (inactive) | 66.8 | 80.4 | -3.2% (inactive) | -4.17% (inactive) | 3.24% (inactive) | 17% (inactive) | -0.89% (inactive) | 93.5% (inactive) | 88% (inactive) | -0.12% (inactive) | 1.15% (inactive)
19 | CCOC(=O)N1CCN(C(=O)c2ccc(CS(=O)(=O)c3c(Cl)cccc3Cl)o2)CC1 | 114 | 128% (inactive) | 114% (inactive) | 107% (inactive) | 96.5% (inactive) | -4.92% (inactive) | 101 | 96.5 | -3.07% (inactive) | -3.33% (inactive) | -9.35% (inactive) | -14% (inactive) | -2.77% (inactive) | 107% (inactive) | 100% (inactive) | 0.365% (inactive) | 1.21% (inactive)
